Screening data as filed in PubChem BioAssay.
Hits are enriched below; roughly 11% of the tested compounds scored in any of these assays.
JMJD2A Tudor inh: inhibitors of human JMJD2A Tudor domain. Potency, µM (highest dose often 114 µM), actives largely listed as inhibitors. AlphaScreen JMJD2A-Tudor / H3K4me3 peptide binding. 390,000 tested, 4.4% active. AID 504339; further: nearly all actives have a fitted effect of over 50% in size
HP1b binding inh: blocks HP1-beta chromodomain binding to methylated histone tails; P83916; AlphaScreen HP1-beta / biotin-H3K9me3 peptide binding; Potency, µM (series often up to 114 µM), usual class: inhibitors; 390,000 tested, 0.56% active; AID 540317; further: nearly all actives have a fitted effect of over 70% in size
Target sequence (P83916 whole entry, looked up): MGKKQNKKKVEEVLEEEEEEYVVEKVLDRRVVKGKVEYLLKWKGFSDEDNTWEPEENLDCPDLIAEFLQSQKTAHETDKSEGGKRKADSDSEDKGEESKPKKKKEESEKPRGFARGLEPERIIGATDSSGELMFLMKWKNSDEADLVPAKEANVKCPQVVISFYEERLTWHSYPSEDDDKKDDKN
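Compound inhibition of the preformed complex between 50 nM HP1-beta and 50 nM biotinylated H3K9me3 peptide was read by AlphaScreen. Buffer was PBS pH 7.4 with 0.01% Tween-20. Incubations ran 30 min at room temperature, with 10 ug/mL donor/acceptor beads.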
BAZ2B block: inhibitors of human BAZ2B bromodomain. 360,000 tested, 4.4% active. AlphaScreen BAZ2B-H3K14Ac peptide displacement. AID 504333. Potency, µM (doses to about 114 µM), hits mostly inhibitors; further: nearly all actives have a fitted effect of over 60% in size
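Compounds, titrated to a top concentration of 110 uM, were incubated 30 min at room temperature with preformed BAZ2B/acetyl-K14 H3 peptide complex (50 nM each). Proximity signal was measured by AlphaScreen after 20 min with beads.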
G9a block: inhibitors of human histone lysine methyltransferase G9a; Q96KQ7; G9a H3K9 monomethylation, AlphaScreen, 2 h; Potency, µM (top dose mostly 102 µM), hits mostly inhibitors; 350,000 tested, 8.8% active; AID 504332; further: nearly all actives have a fitted effect of over 75% in size
Target sequence (Q96KQ7 913-1193 limits assumed): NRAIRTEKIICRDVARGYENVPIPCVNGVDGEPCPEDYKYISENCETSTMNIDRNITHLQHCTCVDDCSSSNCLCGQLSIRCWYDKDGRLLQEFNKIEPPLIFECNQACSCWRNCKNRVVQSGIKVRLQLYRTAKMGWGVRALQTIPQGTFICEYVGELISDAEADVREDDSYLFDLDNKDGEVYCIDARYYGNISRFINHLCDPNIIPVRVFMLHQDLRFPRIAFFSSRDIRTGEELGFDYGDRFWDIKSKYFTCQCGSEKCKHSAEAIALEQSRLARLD
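Signal arises when biotinylated H3K9 peptide, once monomethylated, bridges streptavidin donor and antibody-captured acceptor beads. Enzyme at 20 nM was preincubated 15 min with test compounds; peptide 500 nM and SAM 20 uM then reacted for 2 h.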
L3MBTL1 inh: L3MBTL1 (human) inhibition. Potency, µM (doses to about 57.1 µM), hits mostly inhibitors. 230,000 tested, 0.66% active. AlphaScreen L3MBTL1–H3K9me1 peptide binding. Q9Y468; further: nearly all actives have a fitted effect of over 60% in size
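First, the protein-peptide complex forms for 30 min at room temperature (L3MBTL1 50 nM, biotinylated H3K9me1 peptide 75 nM). Next, compounds are pin-transferred and incubated 30 min. Finally, AlphaScreen beads are added and read after 30 min.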
Large screens that a line does not name were inactive. The call rests on the fitted dose curve; in most records, active means well fitted inhibition curve with a large enough effect; inconclusive means small, poorly fitted or top-dose-only effect; inactive means no such curve, though single readings can be large or run the other way.

O=C(CCNc1cccc(F)c1)c1cc2ccccc2o1	G9a block 10µM, L3MBTL1 inh inconclusive
C=CCn1c(CNS(=O)(=O)c2ccc(F)cc2)n[nH]c1=S	JMJD2A Tudor inh 12.6µM (no result: L3MBTL1 inh)
Cc1cccc(C)c1C(=O)N[C@@H](Cc1ccccc1)C(=O)O	L3MBTL1 inh inconclusive
Cc1ccccc1N/C(=N/S(=O)(=O)c1ccccc1)c1ccc(F)cc1	none
CC(=O)Nc1cc[n+](CC(=O)c2cccc([N+](=O)[O-])c2)cc1	none
COC(=O)[C@@]1(Cc2ccccc2)[C@H]2c3cc(C(=O)N4CCCC4)n(Cc4ccsc4Br)c3C[C@H]2CN1C(=O)c1ccccc1	BAZ2B block inconclusive, G9a block inconclusive (no result: JMJD2A Tudor inh, HP1b binding inh)
Cc1ccc(C)c(CN2CCC(CNC(=O)C(CC(C)C)N3Cc4ccccc4C3=O)CC2)c1 (centres undefined)	G9a block inconclusive (no result: L3MBTL1 inh)
O=C(Nn1c(Cc2cccs2)nc2ccccc2c1=O)c1cccs1	G9a block 50.1µM
Cn1nnnc1Sc1ncnc2scc(-c3cccc([N+](=O)[O-])c3)c12	none (no result: HP1b binding inh, BAZ2B block, G9a block, L3MBTL1 inh)
O=C(NNC(=S)Nc1ccccc1)NNC(=S)Nc1ccccc1	G9a block 14µM
O=C(O)c1ccccc1CC(CCc1ccccc1)C(=O)O (centres undefined)	JMJD2A Tudor inh 10µM (no result: BAZ2B block, G9a block, L3MBTL1 inh)
Cc1ccccc1Cn1cc(NC(=O)c2cc(C3CC3)on2)cn1	BAZ2B block inconclusive, G9a block 39.8µM
COc1ccc(NC(=O)Cn2c(=O)cc(C)c3c(C)nn(C)c32)cc1	none (no result: L3MBTL1 inh)
COc1cc2c(cc1OC)[C@@H](NC(=O)CCc1ccccc1)[C@H](OCc1ccccc1)C2	none (no result: BAZ2B block, G9a block)
CC12CCC(=O)N1C(C(=O)N1CCN(S(=O)(=O)c3ccc(Br)cc3Cl)CC1)CS2 (centres undefined)	G9a block inconclusive
Clc1cccc(-c2csc(-c3nc(-c4ccc(Br)s4)cs3)n2)c1	none (no result: L3MBTL1 inh)
CCC(Sc1ncccc1C(=O)O)C(=O)N1CCCC1 (centres undefined)	JMJD2A Tudor inh 3.5µM, BAZ2B block inconclusive, G9a block inconclusive
CCc1nnc(NC(=O)c2ccc(S(=O)(=O)N(CC)Cc3ccccc3)cc2)o1	BAZ2B block 50.1µM
Cc1cc(C)cc(NC(=O)C(Cc2ccccc2)NS(=O)(=O)c2ccc3c(c2)CCC(=O)N3)c1 (centres undefined)	none (no result: L3MBTL1 inh)
CCc1ccc2c(c1)C(NC(C)=O)C(=O)N2CCN1CCOCC1 (centres undefined)	JMJD2A Tudor inh 10µM, BAZ2B block 12.6µM, G9a block 28.2µM (no result: L3MBTL1 inh)
O=C1CCC(=O)N1c1nc2n(n1)C(c1ccccc1)C=C(c1ccc(Br)cc1)N2 (centres undefined)	JMJD2A Tudor inh inconclusive, BAZ2B block inconclusive, G9a block 25.1µM, L3MBTL1 inh inconclusive
Cc1cc(NC(=O)CSc2cn(CCNC(=O)c3ccccc3)c3ccccc23)no1	JMJD2A Tudor inh 22.4µM, HP1b binding inh 8.91µM, G9a block inconclusive (no result: L3MBTL1 inh)
COc1nc(-c2ccc(Cl)cc2)ccc1-c1noc(-c2ccco2)n1	G9a block 2.82µM (no result: L3MBTL1 inh)
CCOC(=O)c1[nH]c2ccccc2c1NC(=O)c1ccc(OC(C)C)cc1	G9a block inconclusive (no result: L3MBTL1 inh)
CCc1cccc(NC(=O)CCN2C(=O)c3ccccc3Sc3ncccc32)c1	BAZ2B block inconclusive (no result: L3MBTL1 inh)
CCC(C)c1ccccc1OCCOCCN1CCCC1 (centres undefined)	JMJD2A Tudor inh 2.51µM, HP1b binding inh inconclusive, BAZ2B block inconclusive, G9a block 12.6µM
CCCNC(=O)c1ccc2nc(-c3ccccc3)c(-c3ccccc3)nc2c1	none
CCCCNCCCOc1cc(Cl)ccc1Cl	none (no result: L3MBTL1 inh)
Cn1c(N)c(C(=O)CSc2nnc(-c3cccs3)n2C2CC2)c(=O)[nH]c1=O	G9a block 50µM
N#CC1=C(N)NC(SCc2ccccc2)=C(C#N)C12CCCC2	JMJD2A Tudor inh inconclusive, G9a block 79µM
COc1cccc2cc(C(=O)Nc3ccc(F)cc3)c(=Nc3ccc(C(=O)O)cc3)oc12	G9a block 35µM (no result: L3MBTL1 inh)
FC(F)(F)c1cnc(-n2cc[nH]c2=S)c(Cl)c1	JMJD2A Tudor inh 79µM, G9a block 32µM (no result: L3MBTL1 inh)
CCC(=O)c1ccc(OCCn2cnc3ccccc32)cc1	JMJD2A Tudor inh 79.4µM
CC(=O)Nc1ccc(NS(=O)(=O)c2c(C(=O)N3CCC(C)CC3)c(C)n(C)c2C)cc1	none (no result: L3MBTL1 inh)
CC1CCN(C(=O)CN2c3ccc(C(C)C)cc3-c3ccccc3S2(=O)=O)CC1	none (no result: L3MBTL1 inh)
COc1ccc(-c2noc(CC(=O)Nc3ccc(Br)cc3C)n2)cc1	none (no result: L3MBTL1 inh)
COc1ccc(NC(=O)Cn2c(=O)oc3cc(S(=O)(=O)NCc4ccccc4)ccc32)c(OC)c1	none (no result: L3MBTL1 inh)
CCN(CC)S(=O)(=O)c1cccc(C(=O)NCC2CCCCC2)c1	JMJD2A Tudor inh 28.2µM (no result: L3MBTL1 inh)
O=C(Nc1ccc(C2=NCCN2)cc1)c1ccc(Cl)c(C(=O)Nc2ccc(C3=NCCN3)cc2)c1	G9a block 18µM (no result: JMJD2A Tudor inh, HP1b binding inh)
Cc1ccccc1Nc1nnc(SCC(=O)c2ccc(O)cc2O)s1	G9a block 8.9µM (no result: L3MBTL1 inh)
Cc1cc(C(=O)Nc2ccccc2C(F)(F)F)no1	none
O=C(NCc1n[nH]c(=S)n1-c1ccc(Cl)c(Cl)c1)c1cccs1	BAZ2B block inconclusive, G9a block inconclusive (no result: L3MBTL1 inh)
COc1cc2c[n+](C)c3c4ccccc4ccc3c2cc1OC	none (no result: BAZ2B block, G9a block, L3MBTL1 inh)
CN(C)c1ccc(CNCCC2CCOC(C)(C)C2)cc1 (centres undefined)	BAZ2B block inconclusive, G9a block 44.7µM (no result: JMJD2A Tudor inh, HP1b binding inh, L3MBTL1 inh)
C=CCNc1sc(C(=O)c2ccccc2)c(N)c1-c1nc2ccccc2s1	JMJD2A Tudor inh inconclusive, HP1b binding inh 25µM, BAZ2B block inconclusive, G9a block 22µM, L3MBTL1 inh inconclusive
COc1cccc(-c2ccc(NC(=O)C3CCCN(Cc4cnn(C)c4)C3)cc2)c1 (centres undefined)	BAZ2B block inconclusive (no result: L3MBTL1 inh)
COC(=O)/C(=N\Nc1ccc(Cl)cc1)Sc1nnc(-c2ccc(OC)cc2)n1C	JMJD2A Tudor inh inconclusive, G9a block 3.16µM
COc1cccc(OCCCN2CCCCC2)c1	none
CCOc1cc(/C=N/O)ccc1OCC(=O)Nc1cccc(C)c1	none
Cc1ccc(NC(=S)N/N=C/c2ccc(Cl)c([N+](=O)[O-])c2)cc1	none (no result: L3MBTL1 inh)
COc1ccc(/C=C/C(=O)Nc2ccc3nc4c(c(Nc5ccc(OC)c(OC)c5)c3c2)CCCC4)cc1	JMJD2A Tudor inh 22.4µM, HP1b binding inh inconclusive, BAZ2B block 8.91µM, G9a block 8.91µM (no result: L3MBTL1 inh)
Cc1ccc(NC(=S)NNc2ccc(C(=O)O)cc2[N+](=O)[O-])cc1C	JMJD2A Tudor inh 7.9µM, HP1b binding inh 50µM (no result: BAZ2B block, G9a block, L3MBTL1 inh)
Cc1ccsc1CN(C(=O)c1oc2cc(Br)ccc2c1C)C1CCS(=O)(=O)C1 (centres undefined)	none (no result: L3MBTL1 inh)
N#CC1=C(N)NC(SCc2ccc(Cl)cc2)=C(C#N)C12CCCCC2	JMJD2A Tudor inh inconclusive
CCN(CC(=O)Nc1c(F)cccc1F)C(=O)CN(C)S(=O)(=O)c1ccc(F)cc1	none
COc1ccc(N2CCN(C3CCCN(S(=O)(=O)c4ccc(C)cc4C)C3)CC2)cc1 (centres undefined)	JMJD2A Tudor inh 32µM, HP1b binding inh inconclusive, BAZ2B block 25µM, G9a block 35µM (no result: L3MBTL1 inh)
